From PubChem BioAssay AID1159580 (chemical genetic matrix, 2015)
Out of some 5,500 compounds screened, about 2,000 (36%) were called active. Not shown: some 18% with an inconclusive outcome. Cut-off read from the data, not from the text of the source: active = normalized growth mostly below about 0.91 (no sharp cut-off); inconclusive = no clear call, values can overlap the other calls; inactive = mostly above about 0.92. This is one part of the list.

Assay: chemical genetic growth profiling, strain panel (AID 1159580);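 note: tested at 20 µM; growth read once vehicle control cultures reached saturation at 30 °C; 1 = growth at the plate median or of vehicle wells; lower values mean less growth of the strain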
Details: S. cerevisiae deletion strains, growth OD
[1] = locus YAR019C, strain CDC15, active compounds read low
[2] = locus YBL105C, strain PKC1, active compounds read low
[3] = locus YBR135W, strain CKS1, active compounds read low
[4] = locus YBR136W, strain MEC1, active compounds read low
[5] = locus YBR160W, strain CDC28, active compounds read low
[6] = locus YDL017W, strain CDC7, active compounds read low
[7] = locus YDL028C, strain MPS1, active compounds read low
[8] = locus YDL101C, strain DUN1, active compounds read low
[9] = locus YDL108W, strain KIN28, active compounds read low
[10] = locus YDL132W, strain cdc53, active compounds read low
[11] = locus YDL214C, strain PRR2, active compounds read low
[12] = locus YDR052C, strain DBF4, active compounds read low
[13] = locus YDR054C, strain cdc34, active compounds read low
[14] = locus YDR226W, strain ADK1, active compounds read low
[15] = locus YDR477W, strain SNF1, active compounds read low
[16] = locus YER123W, strain YCK3, active compounds read low
[17] = locus YER133W, strain GLC7, active compounds read low
[18] = locus YFL009W, strain cdc4, active compounds read low
[19] = locus YFL029C, strain CAK1, active compounds read low
[20] = locus YFR003C, strain YPI1, active compounds read low
[21] = locus YFR019W, strain FAB1, active compounds read low
[22] = locus YFR028C, strain CDC14, active compounds read low
[23] = locus YGR040W, strain KSS1, active compounds read low
[24] = locus YGR052W, strain FMP48, active compounds read low
[25] = locus YGR092W, strain DBF2, active compounds read low
[26] = locus YHR030C, strain SLT2, active compounds read low
[27] = locus YHR079C, strain IRE1, active compounds read low
[28] = locus YHR082C, strain KSP1, active compounds read low
[29] = locus YHR205W, strain SCH9, active compounds read low
[30] = locus YIL147C, strain SLN1, active compounds read low
[31] = locus YJL095W, strain BCK1, active compounds read low
[32] = locus YJL128C, strain PBS2, active compounds read low
[33] = locus YJL157C, strain FAR1, active compounds read low
[34] = locus YJR016C, strain ILV3, active compounds read low
[35] = locus YJR066W, strain TOR1 (second series), active compounds read low
[36] = locus YJR066W, strain TOR1, active compounds read low
[37] = locus YKL048C, strain ELM1, active compounds read low
[38] = locus YKL067W, strain YNK1, active compounds read low
[39] = locus YKL101W, strain HSL1, active compounds read low
[40] = locus YKL193C, strain SDS22, active compounds read low
[41] = locus YKL203C, strain TOR2, active compounds read low
[42] = locus YLR113W, strain HOG1, active compounds read low
[43] = locus YLR133W, strain CKI1, active compounds read low
[44] = locus YLR403W, strain SFP1, active compounds read low
[45] = locus YML070W, strain DAK1, active compounds read low
[46] = locus YMR001C, strain CDC5, active compounds read low
[47] = locus YMR205C, strain PFK2 (second series), active compounds read low
[48] = locus YMR277W, strain FCP1, active compounds read low
[49] = locus YNL006W, strain LST8, active compounds read low
[50] = locus YNL020C, strain ARK1, active compounds read low
[51] = locus YNL161W, strain CBK1, active compounds read low
[52] = locus YNL183C, strain NPR1, active compounds read low
[53] = locus YNL207W, strain RIO2, active compounds read low
[54] = locus YNL222W, strain SSU72, active compounds read low
[55] = locus YNL307C, strain MCK1 (second series), active compounds read low
[56] = locus YOL078W, strain AVO1, active compounds read low
[57] = locus YOL136C, strain PFK27, active compounds read low
[58] = locus YOR061W, strain CKA2, active compounds read low
[59] = locus YOR119C, strain RIO1, active compounds read low
[60] = locus YOR231W, strain MKK1, active compounds read low
[61] = locus YOR329C, strain SCD5, active compounds read low
[62] = locus YPL031C, strain PHO85, active compounds read low
[63] = locus YPL153C, strain RAD53, active compounds read low
[64] = locus YPL204W, strain HRR25, active compounds read low
[65] = locus YPL209C, strain IPL1, active compounds read low
[66] = locus YPL256C, strain CLN2, active compounds read low
[67] = locus YPR025C, strain CCL1, active compounds read low
[68] = locus YPR106W, strain ISR1, active compounds read low
[69] = locus YPR111W, strain DBF20, active compounds read low
[70] = strain NNK1, active compounds read low
[71] = strain TSCII, active compounds read low

Measured: normalized growth

Fc1cc(I)ccc1Nc1ccnc2cc(Cl)ccc12
active: [26] 0.841
inactive: [1] 0.977 | [2] 0.975 | [3] 0.981 | [4] 0.989 | [5] 0.978 | [6] 0.977 | [7] 0.979 | [8] 0.981 | [9] 0.986 | [10] 0.986 | [11] 0.911 | [12] 0.968 | [13] 0.974 | [14] 0.993 | [15] 0.949 | [16] 0.901 | [17] 0.948 | [18] 0.978 | [19] 0.98 | [20] 0.991 | [21] 0.943 | [22] 0.981 | [23] 0.918 | [24] 1.06 | [25] 0.954 | [27] 1 | [28] 0.974 | [29] 0.93 | [30] 0.981 | [31] 0.939 | [32] 0.978 | [33] 0.954 | [34] 0.975 | [35] 0.953 | [36] 0.958 | [37] 0.94 | [38] 0.934 | [39] 0.932 | [40] 0.991 | [41] 0.976 | [42] 0.915 | [43] 0.933 | [44] 0.95 | [45] 0.933 | [46] 0.985 | [47] 0.937 | [48] 0.984 | [49] 0.998 | [50] 0.912 | [51] 0.983 | [52] 0.957 | [53] 0.984 | [54] 0.996 | [55] 0.91 | [56] 0.981 | [57] 0.925 | [58] 0.966 | [59] 1.02 | [60] 0.95 | [61] 0.986 | [62] 0.911 | [63] 0.923 | [64] 0.912 | [65] 0.983 | [66] 0.951 | [67] 0.986 | [68] 0.973 | [69] 0.972 | [70] 0.973 | [71] 0.982

Cc1ccc(Nc2ccnc3cc(Cl)ccc23)cc1F
inactive: [1] 0.997 | [2] 0.993 | [3] 0.995 | [4] 0.995 | [5] 0.988 | [6] 1 | [7] 0.991 | [8] 0.992 | [9] 0.995 | [10] 0.987 | [11] 0.942 | [12] 0.991 | [13] 0.985 | [14] 0.997 | [15] 0.946 | [16] 0.918 | [17] 0.96 | [18] 0.983 | [19] 0.986 | [20] 0.996 | [21] 0.943 | [22] 0.989 | [23] 0.945 | [24] 1.06 | [25] 0.973 | [27] 0.96 | [28] 1 | [29] 0.915 | [30] 0.992 | [31] 0.905 | [32] 0.935 | [33] 0.965 | [34] 0.998 | [35] 0.946 | [36] 0.967 | [37] 0.943 | [38] 0.937 | [39] 0.951 | [40] 0.997 | [41] 0.977 | [42] 0.924 | [43] 0.94 | [44] 0.951 | [45] 0.947 | [46] 0.995 | [47] 0.956 | [48] 0.995 | [49] 1.01 | [50] 0.943 | [51] 1 | [52] 0.936 | [53] 0.997 | [54] 1 | [55] 0.918 | [56] 0.997 | [57] 0.934 | [58] 0.978 | [59] 1.04 | [60] 0.972 | [61] 0.996 | [62] 0.947 | [63] 0.938 | [64] 0.927 | [65] 0.998 | [66] 0.92 | [67] 0.99 | [68] 0.994 | [69] 0.976 | [70] 0.981 | [71] 0.99
active: [26] 0.826
